HEK cytotox: kills HEK 293 cells; HEK 293 viability, ATP luminescence (CellTiter-Glo), 48-72 h; Potency, µM (doses to about 115 µM), for inactives: at the top dose activity change, negative = cytotoxicity, most hits filed as inhibitors; hit rate 6.6% among 94,000; AID 1345083; note: nearly all actives have a fitted effect of over 60% in size
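Read-out: CellTiter-Glo ATP luminescence. Cells: HEK 293, 250 cells/well. Exposure: 48 or 72 hr, 37 degree Celsius.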
NIH3T3 tox: cytotoxic compounds in NIH 3T3 cells; NIH 3T3 viability, CellTiter-Glo ATP luminescence, 48-72 h; Potency, µM (series often up to 96.7 µM), for the others: at the highest dose activity change, negative = cytotoxicity, usual class: inhibitors; hit rate 4.3% among 94,000; note: nearly all actives have a fitted effect of over 55% in size
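Cells were seeded at 400 per well, treated with pin-transferred compound, and kept 48 or 72 hr at 37 °C before CellTiter-Glo addition and luminescence imaging of cellular ATP.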
Luciferase inh: Photinus pyralis luciferase inhibition; purified P. pyralis luciferase, luminescence, biochemical; Potency, µM (highest dose often 115 µM), usual class: inhibitors; hit rate 2.5% among 76,000; note: nearly all actives have a fitted effect of over 65% in size
Target sequence (P08659 whole entry, looked up): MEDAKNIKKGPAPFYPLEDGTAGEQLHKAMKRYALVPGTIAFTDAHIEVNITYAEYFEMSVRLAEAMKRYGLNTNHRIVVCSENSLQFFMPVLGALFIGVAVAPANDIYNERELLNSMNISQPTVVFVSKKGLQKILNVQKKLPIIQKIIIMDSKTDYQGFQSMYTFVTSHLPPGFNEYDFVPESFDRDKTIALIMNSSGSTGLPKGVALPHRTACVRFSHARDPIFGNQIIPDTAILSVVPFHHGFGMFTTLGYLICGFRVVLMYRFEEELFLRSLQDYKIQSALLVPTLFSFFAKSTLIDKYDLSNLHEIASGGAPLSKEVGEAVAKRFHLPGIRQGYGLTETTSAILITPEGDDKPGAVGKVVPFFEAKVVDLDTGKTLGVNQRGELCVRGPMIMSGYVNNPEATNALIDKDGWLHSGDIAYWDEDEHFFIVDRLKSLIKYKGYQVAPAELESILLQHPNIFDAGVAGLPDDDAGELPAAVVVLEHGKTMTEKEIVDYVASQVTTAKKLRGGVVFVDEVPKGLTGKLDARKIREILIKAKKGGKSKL
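Purified P. pyralis luciferase (10nM final) in 50mM Tris acetate pH 7.5, 10mM Mg acetate, 0.01% Tween-20, 0.05% BSA with 10uM D-luciferin and 10uM ATP. Compounds titrated qHTS. Luminescence imaged on CCD.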
GPT2 inh: inhibitors of human GPT2 alanine aminotransferase; Q8TD30; Recombinant GPT2, coupled pyruvate oxidase/HRP Amplex Red fluorescence; Potency, µM (series often up to 57.7 µM), for inactives: top-dose activity change, negative = inhibition, actives largely listed as inhibitors; hit rate 0.25% among 100,000; AID 1671188; note: nearly all actives have a fitted effect of over 60% in size
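Fluorescence of coupled pyruvate oxidase/HRP/Amplex Red system (50uM Amplex, 30 min, dark) reports pyruvate formed by GPT2. Enzyme reaction: 10ng/uL GPT2, 2mM L-alanine, 250uM a-KG, 30 min room temperature, pH 7.5; 50uM AOA control.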
hNpr1 antagonist: human Npr1 receptor antagonism; P16066; HEK293 hNpr1 GloSensor cGMP, ANP-stimulated luminescence; Potency, µM (doses to about 46.3 µM), without a hit: at the top dose activity change, negative = inhibition, actives largely listed as inhibitors; hit rate 1.6% among 76,000; AID 1347048; calls by dose curve; note: nearly all actives have a fitted effect of over 60% in size
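HEK293 cells stably expressing human Npr1 and cGMP GloSensor pGS-40F, loaded 2 h with 2% GloSensor reagent, given compound 30 min at room temperature. Luminescence read before and 20 min after 0.1 nM hNppA.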
The depositor's hits bear a star; [ ] = another dose, or the depositor's remark. Most compounds without a hit are left out; they make up all but 10% or so of the library. Unless noted, calls come from the whole dose curve; as a rule, active = well fitted curve in the direction sought with a large enough effect; inconclusive = small, poorly fitted or top-dose-only effect, or another doubt; inactive = no such curve, though single readings can be large; an effect the other way counts as inactive or inconclusive. % is set by controls: 0 for no effect and ±100 for the full control effect; potency is the fitted concentration of half-maximal effect.

O=C(Nc1ccccc1)c1cc2n(n1)CC(c1ccc3c(c1)OCO3)OC2 (stereo not given) was read as HEK cytotox inconclusive, NIH3T3 tox inconclusive, Luciferase inh inconclusive, GPT2 inh inactive and hNpr1 antagonist inconclusive.
For Cc1cc(C)cc(-c2ccc(CN3CCCC3C(=O)NCCCc3ccccc3)cc2)c1 (stereo not given) the results were HEK cytotox inconclusive, NIH3T3 tox inconclusive and GPT2 inh 1%.
O=C(NC1CC1)C1CCCCN1Cc1ccc(-c2ccsc2)cc1 (stereo not given) was read as HEK cytotox inconclusive, NIH3T3 tox 79µM* and GPT2 inh 5%[88.5 µM].
Screening COc1ccc(C(=O)Nc2ccc3c(N4CCOCC4)ncnc3c2)c(C)c1 returned HEK cytotox inconclusive, NIH3T3 tox 22µM*, Luciferase inh inconclusive, GPT2 inh 4% and hNpr1 antagonist 0%.
Screening Cc1ccc(CN2Cc3[nH]cnc3C[C@H]2C(=O)NCc2ccc(C(F)(F)F)cc2)cc1 returned HEK cytotox 71µM*, NIH3T3 tox 100µM*, Luciferase inh inactive, GPT2 inh -8%[88.5 µM] and hNpr1 antagonist -18%[70.6 µM].
Screening Cc1cc(C)cc(-c2ccc(CN3CCCC(NC(=O)Cc4cccc(Cl)c4)C3)cc2)c1 (stereo not given) returned HEK cytotox 25µM*, NIH3T3 tox inconclusive and GPT2 inh inactive.
O=C(NCc1ccccc1)c1cn(C2CN(C(=O)Nc3ccc4c(c3)OCCO4)C2)nn1 was read as HEK cytotox 35µM*, NIH3T3 tox inconclusive, Luciferase inh inconclusive, GPT2 inh inactive and hNpr1 antagonist -12%.
Screening CCOc1ccccc1CN1CCC2(CCN(C(=O)C3CCCC3)CC2)Oc2ccccc21 returned HEK cytotox 35µM*, NIH3T3 tox inconclusive, Luciferase inh inactive, GPT2 inh inactive and hNpr1 antagonist -12%.
`Cc1cc(C(=O)N2CCC(Cc3ccc(C(N)=O)cc3)CC2)n(C)n1` gave HEK cytotox inconclusive, NIH3T3 tox -22%, Luciferase inh inactive, GPT2 inh inconclusive and hNpr1 antagonist 1%.
O=C(NC1CCN(Cc2cccc(-c3ccc(F)c(F)c3)c2)CC1)c1ccc(Cl)nc1 was read as HEK cytotox inconclusive and NIH3T3 tox 25µM*.
Screening O=C(NC1CCCN(c2cc(-c3ccc(Cl)cc3)[nH]n2)C1)c1ccc2c(c1)OCO2 (stereo not given) returned HEK cytotox 45µM*, NIH3T3 tox inconclusive, Luciferase inh inconclusive, GPT2 inh -12% and hNpr1 antagonist -21%.
COc1ccc(Cn2ccn3nc4c(c3c2=O)CCCC4)cc1F was read as HEK cytotox 40µM*, NIH3T3 tox inconclusive, Luciferase inh inactive, GPT2 inh inactive and hNpr1 antagonist 2%.
Screening CCc1cc(=O)n(CC(=O)NCCc2ccc(Cl)cc2)c(N2CCOCC2)n1 returned HEK cytotox inconclusive, NIH3T3 tox inconclusive, Luciferase inh inactive, GPT2 inh inactive and hNpr1 antagonist -14%.
`CC(C)Oc1ccc(CNC(=O)c2ccc(Cn3ccn4nc5c(c4c3=O)CCCC5)cc2)cc1` gave HEK cytotox 35µM*, NIH3T3 tox inconclusive, Luciferase inh inactive, GPT2 inh -16% and hNpr1 antagonist inconclusive.
CSc1ncc(CN2CCC(n3nccc3NC(=O)Cc3ccccc3)CC2)cn1 was read as HEK cytotox -11%, NIH3T3 tox -25%, Luciferase inh inactive, GPT2 inh inactive and hNpr1 antagonist 0%.
Screening CCC1Oc2ccc(NC(=O)Cc3ccccc3)cc2CN(Cc2ccc(F)cc2)C1=O (stereo not given) returned HEK cytotox inconclusive, NIH3T3 tox inconclusive, Luciferase inh inactive, GPT2 inh inactive and hNpr1 antagonist -6%.
CCc1ccc(CN2C[C@@H]3C(=O)N(CCN4CCc5ccccc5C4)C(=O)[C@@H]3C2)cc1 was read as HEK cytotox inconclusive, NIH3T3 tox inconclusive, Luciferase inh inactive, GPT2 inh inactive and hNpr1 antagonist inconclusive.
`Cc1cc(C)nc(N2CCC(COc3ccc4c(cnn4CCC(=O)O)c3)CC2)n1` gave HEK cytotox inconclusive, NIH3T3 tox -26%[138 µM], Luciferase inh inactive, GPT2 inh -24%[88.5 µM] and hNpr1 antagonist 5%[70.6 µM].
CC1(c2ccccc2)N(Cc2ccccc2F)C(=O)OC12CCN(C(=O)Cc1ccc(O)cc1)CC2 (stereo not given) was read as HEK cytotox inconclusive, NIH3T3 tox 22µM*, Luciferase inh inactive, GPT2 inh -20% and hNpr1 antagonist 6%.
COCCOCC(=O)N1CCCC(c2nn(C)c(=O)n2-c2ccccc2)C1 (stereo not given) was read as HEK cytotox 7%, NIH3T3 tox 1%, Luciferase inh inactive, GPT2 inh inactive and hNpr1 antagonist -1%.
CN(Cc1cnc2ccccc2n1)C(=O)c1cccc(CCC(C)(C)O)c1 was read as HEK cytotox -22%, NIH3T3 tox -25%, Luciferase inh inactive, GPT2 inh -19% and hNpr1 antagonist -2%.
For Fc1ccc(-c2cnc([C@@H]3COCCN3Cc3ccccc3F)[nH]2)c(F)c1 the results were HEK cytotox 100µM*, NIH3T3 tox inconclusive, Luciferase inh inactive, GPT2 inh 1%[88.5 µM] and hNpr1 antagonist -30%[70.6 µM].
`Cc1nn(-c2ccccc2)c2c1C(C)N(CC1CN(C(=O)c3ccc(Cl)cc3)C1)C2=O` (stereo not given) gave HEK cytotox inconclusive and NIH3T3 tox 35µM*.
For CCN1c2cc(C(=O)Nc3ccc(F)cc3)ccc2C(=O)N2CCCCCC21 (stereo not given) the results were HEK cytotox inconclusive, NIH3T3 tox inconclusive, Luciferase inh inactive, GPT2 inh -6% and hNpr1 antagonist 2%.
O=C1CO[C@H]2CCN(Cc3ccc4c(c3)CCO4)CC[C@@H]2N1Cc1ccccc1 was read as HEK cytotox inconclusive, NIH3T3 tox 100µM*, Luciferase inh inactive, GPT2 inh inactive and hNpr1 antagonist -21%[70.6 µM].
Cc1ccc(C2Cn3nnc(C(=O)N4CCN(C(=O)Cc5ccc(Cl)cc5)CC4)c3CO2)cc1 (stereo not given) was read as HEK cytotox -5%, NIH3T3 tox 4%, Luciferase inh inactive, GPT2 inh -11% and hNpr1 antagonist -11%.
Cc1ccc(NC(=O)Nc2ccc(C)n(CC(=O)Nc3ccc(C)c(C)c3)c2=O)cc1 was read as HEK cytotox -12%, NIH3T3 tox inactive, Luciferase inh inconclusive, GPT2 inh -9% and hNpr1 antagonist 4%.

Bioassay records deposited in PubChem BioAssay by National Center for Advancing Translational Sciences (NCATS).
